Rab9 promoter act: activates the Rab9 promoter. Huh7 Rab9 promoter-luciferase reporter, luminescence, 24 h. Potency, µM (top dose mostly 9.22 µM), inactives show at the top dose activation, negative = inhibition, actives largely listed as activators. 2.8% of 320,000 active; note: % of control where 0% means no effect; nearly all actives have a fitted effect of over 60% in size
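Cell-based reporter: Huh7 stable for Rab9 promoter-driven luciferase, plated in reduced-serum medium with 10% FBS at 1500 cells/well, compound-treated 24 h at 37 °C, luminescence read after 10 min reagent.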
NPC1 prom act: activates the NPC1 promoter; Huh7 NPC1 promoter luciferase reporter, 24 h; Potency, µM (doses to about 9.22 µM), without a hit: at the top dose activation, most hits filed as activators; 2.4% of 320,000 active; note: % of control where 0% means no effect; nearly all actives have a fitted effect of over 60% in size
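Readout is luciferase luminescence, reflecting NPC1 promoter activation in stably transfected Huh7 cells after 24 h compound exposure at 37 °C in reduced-serum medium with 10% FBS.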
FLuc modulator: firefly luciferase modulation, counter-screen for miR-21 project; AID 588342; Potency, µM (doses to about 57.5 µM), for the others: at the highest dose activity change, negative = inhibition, usual class: inhibitors; 6.9% of 360,000 active; purified FLuc, Km substrates, luminescence inhibition;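 note: plate controls were vehicle for no effect and reference inhibitor for full effect; nearly all actives have a fitted effect of over 55% in size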
Target sequence (P08659 whole entry, looked up): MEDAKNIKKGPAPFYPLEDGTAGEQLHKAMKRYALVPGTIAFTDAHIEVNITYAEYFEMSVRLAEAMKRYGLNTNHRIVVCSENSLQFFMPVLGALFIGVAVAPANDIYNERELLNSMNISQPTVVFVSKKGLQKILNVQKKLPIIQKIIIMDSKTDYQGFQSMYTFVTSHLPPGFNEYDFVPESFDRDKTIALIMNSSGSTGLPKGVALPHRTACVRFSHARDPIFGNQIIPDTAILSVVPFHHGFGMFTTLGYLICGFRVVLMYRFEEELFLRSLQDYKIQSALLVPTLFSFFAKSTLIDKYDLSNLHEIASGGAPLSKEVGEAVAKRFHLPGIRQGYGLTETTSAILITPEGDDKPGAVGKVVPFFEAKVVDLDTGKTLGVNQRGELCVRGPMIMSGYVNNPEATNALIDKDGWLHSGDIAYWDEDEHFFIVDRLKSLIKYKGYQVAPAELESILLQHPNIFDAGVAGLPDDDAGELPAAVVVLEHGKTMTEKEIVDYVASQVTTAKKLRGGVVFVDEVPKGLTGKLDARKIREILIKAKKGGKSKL
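Purified P. pyralis luciferase (10nM final) with 10uM D-luciferin and 10uM ATP (Km levels) in 50mM Tris acetate pH 7.5, 10mM Mg acetate, 0.01% Tween-20, 0.05% BSA; qHTS 6-point titration, ~60 µM downward; luminescence read.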
SMN2 splice up: increases expression of the SMN2 splice variant; HEK293 SMN2-luciferase splicing reporter, luminescence, 30-36 h; Potency, µM (series often up to 46.1 µM), inactives show at the highest dose activity change, positive = activation, actives largely listed as activators; 2.8% of 210,000 active; AID 1458; note: % of control where 0% means no effect; nearly all actives have a fitted effect of over 55% in size
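HEK293 cells carry an SMN2 […]–luciferase reporter in which exon 7 inclusion puts luciferase in frame. Cells were plated 10-12 h before compound addition, then incubated 30-36 h at 37C. ONE-Glo luminescence was read; sodium butyrate at 4.5 mM final served as control.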
ELG1 genotoxic: inducers of genotoxicity in HEK293T ELG1-luciferase cells; 1.3% of 330,000 active; HEK293T ELG1-luciferase reporter, luminescence, 16 h; Potency, µM (highest dose often 46 µM), for inactives: at the highest dose activity change, positive = activation, actives largely listed as activators; AID 504466; note: % of control where 0% means no effect; nearly all actives have a fitted effect of over 60% in size
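Genotoxic stress is detected as increased luminescence from luciferase-tagged ELG1 in HEK293T cells, measured with ONE-Glo after a 16 hr treatment at 37 °C.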
ELG1 DNA repair: ELG1-dependent DNA repair inhibition. 2.3% of 330,000 active. Potency, µM (doses to about 46.1 µM), for the others: at the highest dose activity change, negative = inhibition, hits mostly inhibitors. HEK293T ELG1-luciferase reporter, luminescence, 16 h; DNA damage induced by 5-fluorouridine; note: % is set by controls: 0 for no effect and ±100 for the full control effect; nearly all actives have a fitted effect of over 55% in size
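Overnight (16 hr) co-exposure of 2,000 cells/well to 5-fluorouridine and compound at 37 °C preceded detection. Luciferase was quantified via ONE-Glo luminescence; loss of signal denotes inhibition.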
Active calls of the source: *; ? = inconclusive; / = no result given. This is a sample that favours compounds with a hit; in the whole collection about 9.2% have one here. Calls come from the whole dose curve; as a rule, active = well fitted curve in the direction sought with a large enough effect; inconclusive = small, poorly fitted or top-dose-only effect, or another doubt; inactive = no such curve, though single readings can be large; an effect the other way counts as inactive or inconclusive. Potency is the fitted concentration of half-maximal effect.

SMILES | Rab9 promoter act | NPC1 prom act | FLuc modulator | SMN2 splice up | ELG1 genotoxic | ELG1 DNA repair
CC(C)(C)c1ccc(OCCn2cc(C(=O)c3ccco3)c3ccccc32)cc1 | / | / | -4% | -3% | / | /
COc1cc(/C=C2\C(=O)NN(c3ccc(C)cc3)C2=O)cc([N+](=O)[O-])c1O | -4% | 0% | 27µM* | -8% | 1% | 11%
Cc1ccc(C2=NNC(c3cccc(F)c3)S2)cc1 (centres undefined) | 0.5µM* | 0.56µM* | 0.43µM* | 1.6µM* | -23% | ?
COc1ccc(CN2CCN(C(C)C)C(CCO)C2)cc1Cn1cncn1 (centres undefined) | 9% | -3% | 1% | / | 3% | 8%
COc1ccc(CN2C(=O)C(Cc3ccccc3)Nc3ncnc(N4CCc5ccccc5C4)c32)cc1 (centres undefined) | -5% | -5% | 1% | / | -13% | ?
CC(C)=NOc1nc(N(C)C)nc(N(C)C)n1 | -12% | 0% | -1% | / | -1% | 0%
C(=N\Nc1nc2ccccc2[nH]1)/c1ccc2ncccc2c1 | 0.79µM* | 1.4µM* | 2.1µM* | / | -8% | ?
Cc1ccc(O)c(NC(=O)c2noc(C(C)C)c2[N+](=O)[O-])c1 | -3% | -2% | 19µM* | 29% | ? | ?
Cc1cc(C)nc(N2CCCC(C(=O)Nc3ccc4nc(C)c(C)nc4c3)C2)n1 (centres undefined) | 0% | -4% | 0% | -12% | -6% | 12µM*
COc1ccc(/C=N/OCC(=O)Nc2nc3ccccc3s2)cc1OC | -8% | 0% | -17% | -25% | 4% | -4%
CC(C)c1nn2c(=O)cc(COC(=O)c3ccc(NC(=O)COc4ccccc4)cc3)nc2s1 | / | / | 2% | / | / | /
O=C(Nc1nc2ccccc2[nH]1)Nc1ccccc1F | ? | ? | 1.1µM* | / | 1.2µM* | ?
COc1cc(/C=N/Nc2ccc(C(=O)O)cc2)cc(OC)c1OC | 2µM* | 1.6µM* | 11µM* | / | 16µM* | ?
O=C(Nc1ccccc1N1CCOCC1)C1=NN(c2ccccc2)C(=O)CC1 | 3% | -3% | -2% | / | -17% | -24%
Cc1c(C(=O)NCc2ccccn2)oc2ccc(S(=O)(=O)N3CCC4(CC3)OCCO4)cc12 | -7% | -4% | 4% | -6% | -2% | ?
COc1cc(NC(=O)c2ccccn2)cc(OC)c1OC | -4% | 1% | 4% | -14% | 4% | ?
CCO[C@H]1OC(C(=O)NC2CC2)=C[C@@H](c2coc3ccccc3c2=O)[C@@H]1CCCO | -4% | -4% | 2% | / | 2% | 4%
CCOC(=O)c1ccc(COC(=O)c2ccc3c(c2)-c2ccccc2C3=O)cc1 | 0% | -6% | 1% | -20% | -1% | -1%
Cc1nc2ccccn2c1-c1nnco1 | 2% | 9% | -1% | -1% | -1% | -6%
Cc1cc(=O)[nH]c(SCC(=O)Nc2nc3ccccc3s2)n1 | -1% | 1% | ? | -21% | 0% | 6%
O=C(Nc1ccc(F)c(Cl)c1)C1CCCCC1 | 7% | 1% | -18% | / | -1% | 3%
COc1cc(/C=C2/SC(=O)N(Cc3ccccc3)C2=O)ccc1OCc1ccncc1 | 7% | 3% | 3% | -17% | -8% | 10µM*
COc1ccc(Cl)cc1NC(=O)CSC1=NN2CCCC(=O)N=C2S1 | -4% | -3% | -2% | / | -6% | -22%
CCOC(=O)c1c(NC(=O)CSc2nc3cccnc3n2C)sc(C(C)=O)c1C | 0% | -7% | 0% | -23% | 0% | ?
COc1ccc2c(c1)C(c1ccc([N+](=O)[O-])cc1)=NNC(c1ccco1)=N2 | -2% | 0% | 13µM* | -27% | -2% | ?
CCNC(=S)Nc1ccc(N2CCCCC2)cc1 | 25% | 26% | -14% | 18µM* | 15% | 0%

Screens as filed in PubChem.
